Experimental data as given in PubChem BioAssay (NCI).
This is part of a sample that, as a whole, favours compounds with a hit. Of some 79,000 tested, about 15% had one in any assay. The source made the active and inactive calls. Cut-off read from the data, not from the text of the source: active = growth inhibition above about 70%; inactive = the rest.

Tests used:
[1] = NCI Yeast Anticancer Drug Screen. Data for the rad52 strain (AID 147);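 note: 0% = growth of vehicle-treated control cultures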; conditions: S. cerevisiae rad52 mutant growth inhibition, stronger effect = higher value
Summary of the method: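 Compounds are applied to a genetically defined yeast strain lacking normal DNA damage repair, and inhibition of growth is expressed relative to cultures given vehicle only.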

[2] = NCI Yeast Anticancer Drug Screen. Data for the wt1 strain (AID 149);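 note: 0% = growth of vehicle-treated wt1 cultures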; conditions: S. cerevisiae wt1 strain (SPY 50644) growth inhibition, stronger effect = higher value
Summary of the method: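 wt1 strain grown with compound or vehicle; inhibition taken from the growth difference.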

[3] = NCI Yeast Anticancer Drug Screen. Data for the rad50EPP+ strain (AID 151);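 note: 0% = growth of vehicle-treated control cultures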; conditions: S. cerevisiae rad50 mutant strain, stronger effect = higher value
Summary of the method: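 Compounds were applied to the rad50EPP+ yeast strain, which bears a defined DNA repair alteration, and growth inhibition was determined relative to vehicle-treated cultures.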

[4] = NCI Yeast Anticancer Drug Screen. Data for the mgt1 strain (AID 153); conditions: S. cerevisiae mgt1 mutant growth inhibition, stronger effect = higher value
Summary of the method: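 Strain: mgt1 yeast, one of a set carrying defined DNA damage repair or cell cycle control alterations. Compound-treated growth compared with vehicle.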

[5] = NCI Yeast Anticancer Drug Screen. Data for the rad50 strain (AID 155);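 note: 0% = growth of vehicle-only cultures of the same strain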; conditions: S. cerevisiae rad50 strain growth inhibition, stronger effect = higher value
Summary of the method: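 DNA repair mutant yeast, compound exposure, growth read-out; inhibition is taken relative to vehicle.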

[6] = NCI Yeast Anticancer Drug Screen. Data for the mec2-1 strain (AID 157); conditions: S. cerevisiae mec2-1 strain, stronger effect = higher value
Summary of the method: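 Strain: mec2-1 (DNA repair/cell cycle alteration). Compound exposure, then growth measured; inhibition expressed relative to vehicle.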

[7] = NCI Yeast Anticancer Drug Screen. Data for the rad14 strain (AID 159);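 note: 0% = growth of vehicle-treated control cultures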; conditions: S. cerevisiae rad14 strain growth inhibition, stronger effect = higher value
Summary of the method: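 DNA repair-defective yeast, compound-exposed; % growth inhibition derived by comparison with vehicle-treated controls.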

[8] = NCI Yeast Anticancer Drug Screen. Data for the sgs1 mgt1 strain (AID 161);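 note: 0% = growth of cultures given vehicle only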; conditions: S. cerevisiae sgs1 mgt1 strain, stronger effect = higher value
Summary of the method: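 Genetically altered yeast, compound exposure, growth inhibition relative to vehicle.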

[9] = NCI Yeast Anticancer Drug Screen. Data for the CLN2oe strain (AID 163);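 note: 0% = growth of vehicle-only control cultures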; conditions: S. cerevisiae CLN2oe strain, stronger effect = higher value
Summary of the method: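 Growth of a genetically modified yeast strain is measured after compound exposure and compared with cultures given vehicle alone.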

[10] = NCI Yeast Anticancer Drug Screen. Data for the cln2 rad14 strain (AID 165);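 note: 0% = growth equal to vehicle treated cultures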; conditions: S. cerevisiae cln2 rad14 strain, stronger effect = higher value
Summary of the method: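 Compounds are applied to the cln2 rad14 yeast strain, and growth is then compared with that of vehicle-treated cultures to give inhibition.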

[11] = NCI Yeast Anticancer Drug Screen. Data for the bub3 strain (AID 167); conditions: S. cerevisiae bub3 mutant strain, stronger effect = higher value
Summary of the method: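 In this screen, a yeast mutant lacking normal mitotic checkpoint function is challenged with compound. Relative growth versus vehicle gives the inhibition value.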

[12] = NCI Yeast Anticancer Drug Screen. Data for the wt2 strain (AID 169);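 note: 0% = growth of vehicle-treated yeast cultures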; conditions: S. cerevisiae wt2 strain growth inhibition, stronger effect = higher value
Summary of the method: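 This strain belongs to a panel of yeast strains with defined genetic alterations in DNA damage repair or cell cycle control. Compounds are applied, and growth inhibition is measured against vehicle-treated cultures.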

[13] = NCI Yeast Anticancer Drug Screen. Data for the sgs1 strain (AID 173);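 note: 0% = growth of vehicle-only control cultures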; conditions: S. cerevisiae sgs1 mutant, stronger effect = higher value
Summary of the method: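 Growth of a yeast strain bearing a defined genetic alteration is measured after compound treatment. Inhibition is expressed relative to vehicle-only controls.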

[14] = NCI Yeast Anticancer Drug Screen. Data for the mlh1 rad18 strain (AID 175); conditions: S. cerevisiae mlh1 rad18 strain growth inhibition, stronger effect = higher value
Summary of the method: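 Read-out is yeast growth inhibition, calculated against vehicle-only controls. The compound was applied to a strain engineered with DNA damage repair alterations.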

[15] = NCI Yeast Anticancer Drug Screen. Data for the mlh1 strain (AID 171);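 note: 0% = growth of vehicle-treated control cultures of the same strain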; conditions: S. cerevisiae mlh1 strain growth inhibition, stronger effect = higher value
Summary of the method: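 Growth of the mutant yeast strain after compound exposure, expressed as inhibition relative to vehicle-only controls.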

[16] = NCI Yeast Anticancer Drug Screen. Data for the rad18 strain (AID 177); conditions: S. cerevisiae rad18 mutant growth inhibition, stronger effect = higher value
Summary of the method: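 Growth of the mutant yeast strain after compound exposure, normalised to vehicle-only cultures.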

[17] = at 5.0 µM (retest, dose inferred, filed as 0.5)
[18] = at 50.0 µM (retest, dose inferred, filed as 5.0)

Measured: growth inhibition

CCCCCCC1OCC(O)C(OCCCC)O1 (stereo unspecified)
inactive: [1]; at 1.2 µM -3% | [1]; at 3.7 µM -4% | [1]; at 11.0 µM -2% | [1]; at 33.0 µM -4% | [1]; at 100.0 µM -4% | [2]; at 1.2 µM -4% | [2]; at 3.7 µM -3% | [2]; at 11.0 µM -5% | [2]; at 33.0 µM -8% | [2]; at 100.0 µM -10% | [3]; at 1.2 µM -8% | [3]; at 3.7 µM -4% | [3]; at 11.0 µM 2% | [3]; at 33.0 µM 3% | [3]; at 100.0 µM 50% | [4]; at 1.2 µM -6% | [4]; at 3.7 µM -4% | [4]; at 11.0 µM -4% | [4]; at 33.0 µM -6% | [4]; at 100.0 µM -3% | [5]; at 1.2 µM -5% | [5]; at 3.7 µM -11% | [5]; [17] -15% | [5]; at 11.0 µM -4% | [5]; at 33.0 µM -3% | [5]; [18] 3% | [5]; at 50.0 µM -0.55% | [5]; at 100.0 µM 1% | [6]; at 1.2 µM -2% | [6]; at 3.7 µM -3% | [6]; [17] -11% | [6]; at 11.0 µM -2% | [6]; at 33.0 µM -5% | [6]; [18] -35% | [6]; at 50.0 µM -13.7% | [6]; at 100.0 µM -4% | [7]; at 1.2 µM -5% | [7]; at 3.7 µM -4% | [7]; at 11.0 µM -4% | [7]; at 33.0 µM -3% | [7]; at 100.0 µM 0% | [8]; [17] -4% | [8]; [18] 16% | [8]; at 50.0 µM 11.2% | [9]; at 1.2 µM -5% | [9]; at 3.7 µM -3% | [9]; at 11.0 µM -12% | [9]; at 33.0 µM -8% | [9]; at 100.0 µM -7% | [10]; [17] -10% | [10]; [18] 60% | [10]; at 50.0 µM 0.05% | [11]; at 1.2 µM -5% | [11]; at 3.7 µM -6% | [11]; [17] -6% | [11]; at 11.0 µM -8% | [11]; at 33.0 µM -10% | [11]; [18] 15% | [11]; at 50.0 µM -8.05% | [11]; at 100.0 µM -12% | [12]; at 1.2 µM -4% | [12]; at 3.7 µM -5% | [12]; at 11.0 µM -6% | [12]; at 33.0 µM -7% | [12]; at 100.0 µM -7% | [13]; at 1.2 µM -4% | [13]; at 3.7 µM -1% | [13]; at 11.0 µM 0% | [13]; at 33.0 µM 0% | [13]; at 100.0 µM 4% | [14]; [17] 2% | [14]; [18] -4% | [14]; at 50.0 µM -15.8%

CCO/C=C1\SC(=S)N(c2ccc(OCC)cc2)C1=O
active: [1]; at 100.0 µM 70% | [3]; at 100.0 µM 76% | [5]; [18] 79% | [5]; at 100.0 µM 72% | [6]; [18] 86% | [11]; [18] 73% | [11]; at 50.0 µM 72.2% | [14]; [18] 76%
inactive: [1]; at 1.2 µM 3% | [1]; at 3.7 µM -1% | [1]; at 11.0 µM 0% | [1]; at 33.0 µM 25% | [2]; at 1.2 µM -36% | [2]; at 3.7 µM -51% | [2]; at 11.0 µM -50% | [2]; at 33.0 µM -34% | [2]; at 100.0 µM -33% | [3]; at 1.2 µM -38% | [3]; at 3.7 µM -21% | [3]; at 11.0 µM -6% | [3]; at 33.0 µM 42% | [4]; at 1.2 µM -13% | [4]; at 3.7 µM -6% | [4]; at 11.0 µM -20% | [4]; at 33.0 µM 0% | [4]; at 100.0 µM 45% | [5]; at 1.2 µM -17% | [5]; at 3.7 µM -7% | [5]; [17] 41% | [5]; at 11.0 µM -3% | [5]; at 33.0 µM 36% | [5]; at 50.0 µM 29.7% | [6]; at 1.2 µM -43% | [6]; at 3.7 µM -35% | [6]; [17] 47% | [6]; at 11.0 µM -27% | [6]; at 33.0 µM -41% | [6]; at 50.0 µM 28.2% | [6]; at 100.0 µM 26% | [7]; at 1.2 µM -42% | [7]; at 3.7 µM -41% | [7]; at 11.0 µM -40% | [7]; at 33.0 µM -2% | [7]; at 100.0 µM 8% | [8]; [17] -7% | [8]; [18] 44% | [8]; at 50.0 µM 33.5% | [9]; at 1.2 µM -8% | [9]; at 3.7 µM -1% | [9]; at 11.0 µM 4% | [9]; at 33.0 µM 21% | [9]; at 100.0 µM 57% | [10]; [17] 26% | [10]; [18] 60% | [10]; at 50.0 µM 21.1% | [11]; at 1.2 µM -7% | [11]; at 3.7 µM -4% | [11]; [17] 9% | [11]; at 11.0 µM -9% | [11]; at 33.0 µM 32% | [11]; at 100.0 µM 58% | [12]; at 1.2 µM -28% | [12]; at 3.7 µM -38% | [12]; at 11.0 µM -59% | [12]; at 33.0 µM -38% | [12]; at 100.0 µM 27% | [15]; at 1.2 µM -8% | [15]; at 3.7 µM -12% | [15]; at 11.0 µM -18% | [15]; at 33.0 µM -14% | [15]; at 100.0 µM -10% | [13]; at 1.2 µM -35% | [13]; at 3.7 µM -39% | [13]; at 11.0 µM -34% | [13]; at 33.0 µM -33% | [13]; at 100.0 µM 32% | [14]; [17] 29% | [14]; at 50.0 µM 57.5% | [16]; at 1.2 µM -37% | [16]; at 3.7 µM -31% | [16]; at 11.0 µM -32% | [16]; at 33.0 µM -21% | [16]; at 100.0 µM 18%
